Structures can show the parent of a compound that is named as a salt.
Tested on: MDA-MB-468
Test: phospho-S6 immunofluorescence (DAPI-normalised), per-plate z-score; higher = higher phospho-S6 signal (less pathway suppression)
Settings: 24 h
Experimental: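 GPCR-targeted compound library (MedChemExpress HY-L006) tested on MDA-MB-468 PTEN-null TNBC cells in 384-well plates at 0.1, 1 or 10 uM, combined with vehicle, GDC0941 450 nM or lapatinib 1 uM, for 24 h. Phospho-S6 (S240/244) immunofluorescence normalised to DAPI and expressed as a per-plate z-score; values are the mean of biological triplicates.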

| SMILES | phospho-S6 immunofluorescence (z-score) (co-treatment: GDC0941 450 nM) | phospho-S6 immunofluorescence (z-score) (co-treatment: lapatinib 1 uM) | phospho-S6 immunofluorescence (z-score) (co-treatment: vehicle) |
| --- | --- | --- | --- |
| CCOc1nc2cccc(C(=O)O)c2n1Cc1ccc(-c2ccccc2-c2noc(=O)[nH]2)cc1 [Azilsartan] (compound 10 µM) | -0.76 | 0.26 | -0.54 |
| Nc1nc(N)nc(-c2cc(Cl)ccc2Cl)n1 [Irsogladine] (compound 10 µM) | -0.7 | 0.22 | -1.11 |
| CC(C)(C)C1CCC(N(Cc2ccc(C(=O)NCCC(=O)O)cc2)C(=O)Nc2ccc(OC(F)(F)F)cc2)CC1 (stereo not given) (compound 10 µM) | -3.4 | -4.75 | -1.64 |
| COc1ccc(-c2oc3c(CC=C(C)C)c(O)cc(O)c3c(=O)c2O[C@@H]2O[C@@H](C)[C@H](O)[C@@H](O)[C@H]2O)cc1 [Baohuoside I] (compound 10 µM) | -5.72 | -5.94 | -7.08 |
| c1ccc2c(c1)CCCC2C1=NCCN1 (stereo not given) [Tetrahydrozoline (hydrochloride)] (compound 10 µM) | 0.32 | 0.87 | 0.75 |
| CC(CN1c2ccccc2Sc2ccccc21)N(C)C (stereo not given) [Promethazine (hydrochloride)] (compound 10 µM) | -1.86 | -2.76 | -0.84 |
| CCNC(=O)[C@@H]1CCCN1C(=O)[C@H](CCCN=C(N)N)NC(=O)[C@H](CC(C)C)NC(=O)[C@@H](C)NC(=O)[C@H](Cc1ccc(O)cc1)NC(=O)[C@H](CO)NC(=O)[C@H](Cc1c[nH]c2ccccc12)NC(=O)[C@H](Cc1cnc[nH]1)NC(=O)[C@@H]1CCC(=O)N1 [Alarelin (Acetate)] (compound 10 µM) | 0.86 | -0.01 | 1 |
| Cc1cc(NC(=O)Nc2ccc(N(C)C)cc2)c2cc(F)cc(F)c2n1 (compound 10 µM) | -2.07 | -0.1 | -2.06 |
| C[C@H](NC(=O)C(C)(C)Oc1ccc(C(F)(F)F)cn1)[C@@H](Cc1ccc(Cl)cc1)c1cccc(C#N)c1 [Taranabant] (compound 10 µM) | -4.19 | -2.35 | -2.4 |
| NC(N)=Nc1nc(CSCC/C(N)=N/S(N)(=O)=O)cs1 [Famotidine] (compound 10 µM) | -1.24 | -0.34 | -0.29 |
| CC(C)N(CCCCOCC(=O)NS(C)(=O)=O)c1cnc(-c2ccccc2)c(-c2ccccc2)n1 (compound 10 µM) | 0.87 | 0.26 | -0.38 |
| C[C@@](N)(C(=O)O)c1ccc(C(=O)O)cc1 (compound 10 µM) | 0.93 | 1 | 0.17 |
| O=C(CCCN1CCN(c2ccccn2)CC1)c1ccc(F)cc1 [Azaperone] (compound 10 µM) | 0.08 | 0.77 | 0.8 |
| NCCc1c[nH]cn1 [Histamine (phosphate)] (compound 10 µM) | -0.41 | -0.13 | 0.1 |
| CCn1c2ccccc2c2cc(Nc3ccnc(NCCCN4CCOCC4)n3)ccc21 (compound 10 µM) | -3.59 | -8.74 | -10.3 |
| CCN(CC)CC#CCOC(=O)C(O)(c1ccccc1)C1CCCCC1 (stereo not given) [Oxybutynin (chloride)] (compound 10 µM) | 1.35 | 0.51 | 0.53 |
| O=C(O)CCc1ccc(NCc2cccc(Oc3ccccc3)c2)cc1 (compound 10 µM) | -0.04 | 0.32 | 1.24 |
| N#Cc1ccc2[nH]cc(CCCCN3CCN(c4ccc5oc(C(N)=O)cc5c4)CC3)c2c1 [Vilazodone (Hydrochloride)] (compound 10 µM) | -0.01 | -0.76 | 0.65 |
| CCN(CCCCOC(=O)c1ccc(OC)c(OC)c1)C(C)Cc1ccc(OC)cc1 (stereo not given) [Mebeverine (hydrochloride)] (compound 10 µM) | 0.43 | 0.05 | -0.85 |
| O=C(Nc1ccccc1)C12CC1C(=NO)c1ccccc1O2 (stereo not given) (compound 10 µM) | -0.19 | -0.81 | 0.75 |
| CCc1ccc(OCc2ccccc2C(=O)Nc2ccc3nc(C)cc(N)c3c2)cc1 (compound 10 µM) | -5.98 | -12 | -10.4 |
| Cc1ccccc1C(=O)Nc1ccc(C(=O)N2CCCC(O)c3cc(Cl)ccc32)c(C)c1 (stereo not given) [Tolvaptan] (compound 10 µM) | 0.01 | -1.6 | -0.25 |
| CCCSc1nc(N[C@@H]2C[C@H]2c2ccc(F)c(F)c2)c2nnn([C@@H]3C[C@H](OCCO)[C@@H](O)[C@H]3O)c2n1 [Ticagrelor] (compound 10 µM) | -1.29 | 0.02 | 1.13 |

| SMILES | phospho-S6 immunofluorescence (z-score) (co-treatment: GDC0941 450 nM) | phospho-S6 immunofluorescence (z-score) (co-treatment: lapatinib 1 uM) | phospho-S6 immunofluorescence (z-score) (co-treatment: vehicle) |
| --- | --- | --- | --- |
| CC(=O)OCC(=O)[C@@]12N=C(C)O[C@@H]1C[C@H]1[C@@H]3CCC4=CC(=O)C=C[C@]4(C)[C@H]3[C@@H](O)C[C@@]12C [Deflazacort] (compound 10 µM) | -0.99 | -0.57 | -0.08 |
| CCN(Cc1ccncc1)C(=O)C(CO)c1ccccc1 (stereo not given) [Tropicamide] (compound 10 µM) | 0.17 | 1.42 | -0.17 |
| CC[N+](CC)(CC)CCOc1cccc(OCC[N+](CC)(CC)CC)c1OCC[N+](CC)(CC)CC [Gallamine Triethiodide] (compound 10 µM) | 0.5 | -0.13 | 0.47 |
| CCc1cc(-c2noc(-c3cc(OC)nc(C4CCCC4)c3)n2)cc(C)c1OC[C@@H](O)CO [Cenerimod] (compound 10 µM) | -3.08 | -4.72 | -4.14 |
| O=c1ccc2ccc(OCCCCN3CCN(c4cccc5sccc45)CC3)cc2[nH]1 [Brexpiprazole] (compound 10 µM) | -5.22 | -6.92 | -4.57 |
| CCCC1O[C@@H]2C[C@H]3[C@@H]4CCC5=CC(=O)C=C[C@]5(C)[C@H]4[C@@H](O)C[C@]3(C)[C@]2(C(=O)CO)O1 (stereo not given in full) [Budesonide] (compound 10 µM) | -0.53 | -0.12 | -0.2 |
| CC(C)NCC(O)COc1ccc(CCOCC2CC2)cc1 (stereo not given) [Betaxolol (hydrochloride)] (compound 10 µM) | 0.79 | 0.07 | 0.74 |
| CCOCCn1c(C2CCN(CCc3ccc(C(C)(C)C(=O)O)cc3)CC2)nc2ccccc21 [Bilastine] (compound 10 µM) | 0.51 | 0.94 | -0.28 |
| CCC(=O)OCC(=O)[C@@]1(OC(=O)CC)[C@@H](C)C[C@H]2[C@@H]3CCC4=CC(=O)C=C[C@]4(C)[C@@]3(Cl)[C@@H](O)C[C@@]21C [Beclometasone dipropionate] (compound 10 µM) | 0.45 | 0.54 | 0.15 |
| Nc1nc(-c2nn(Cc3ccccc3F)c3ncccc23)ncc1C1CC1 (compound 10 µM) | 1.07 | 2.78 | -0.52 |
| CCC(N)(C(=O)O)c1ccc(C(=O)O)cc1 (stereo not given) (compound 10 µM) | 0.66 | 0.12 | -0.54 |
| CCCc1nc(C(C)(C)O)c(C(=O)O)n1Cc1ccc(-c2ccccc2-c2nnn[nH]2)cc1 [Olmesartan] (compound 10 µM) | 0.13 | 0.28 | -0.82 |
| COCCOc1ccc(N2CCN(CCn3ncc4c3nc(N)n3nc(-c5ccco5)nc43)CC2)cc1 [Preladenant] (compound 10 µM) | -0.66 | 0.79 | 0.97 |
| O=c1ccccn1CC1(O)CCN(Cc2ccccc2)CC1 (compound 10 µM) | 0.52 | -0.19 | 0.48 |
| CCc1cc2c(cc1CC)CC(NC[C@H](O)c1ccc(O)c3[nH]c(=O)ccc13)C2 [Indacaterol (maleate)] (compound 10 µM) | -0.81 | -1.41 | 0.92 |
| CN(C)CC1CCOC1(c1ccccc1)c1ccccc1 (stereo not given) [AVex-73 hydrochloride] (compound 10 µM) | -0.82 | -1.17 | 0.2 |
| O=C(C[S+]([O-])Cc1ccco1)NC/C=C\COc1cc(CN2CCCCC2)ccn1 (stereo not given) [Lafutidine] (compound 10 µM) | -0.67 | 0.02 | -0.32 |
| CC(CN(C)C)CN1c2ccccc2CCc2ccccc21 (stereo not given) [Trimipramine (maleate)] (compound 10 µM) | -1.05 | -2.53 | -0.39 |
| Nc1nc(NCCc2ccc(O)cc2)nc2nc(-c3ccco3)nn12 (compound 10 µM) | -1.88 | 0.67 | 1.01 |
| CC(C)N(CCCCOCC(=O)O)c1cnc(-c2ccccc2)c(-c2ccccc2)n1 (compound 10 µM) | 1.34 | 1.89 | 0.56 |
| CCOc1nc2cccc(C(=O)OC(C)OC(=O)OC3CCCCC3)c2n1Cc1ccc(-c2ccccc2-c2nn[nH]n2)cc1 (stereo not given) [Candesartan (Cilexetil)] (compound 10 µM) | -1.58 | 0.17 | -1.08 |
| C[C@@H]1C[C@H]2[C@@H]3CCC4=CC(=O)C=C[C@]4(C)[C@@]3(F)[C@@H](O)C[C@]2(C)[C@@]1(O)C(=O)CO [Dexamethasone] (compound 10 µM) | 0.1 | 0.34 | 1.02 |
